CYP2C19 act – cytochrome P450 2C19 (human) activation | activation factor at 5 µM | P33261 | recombinant CYP2C19, luciferin-H EGE luminescence; hits give high values; 0 = fully inhibited enzyme, 1 = untreated enzyme | AID 1025 | 96,000 tested, under 10 active;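 active means activation factor of at least 2 at 5 µM in the primary screen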
Target sequence (P33261 whole entry, looked up): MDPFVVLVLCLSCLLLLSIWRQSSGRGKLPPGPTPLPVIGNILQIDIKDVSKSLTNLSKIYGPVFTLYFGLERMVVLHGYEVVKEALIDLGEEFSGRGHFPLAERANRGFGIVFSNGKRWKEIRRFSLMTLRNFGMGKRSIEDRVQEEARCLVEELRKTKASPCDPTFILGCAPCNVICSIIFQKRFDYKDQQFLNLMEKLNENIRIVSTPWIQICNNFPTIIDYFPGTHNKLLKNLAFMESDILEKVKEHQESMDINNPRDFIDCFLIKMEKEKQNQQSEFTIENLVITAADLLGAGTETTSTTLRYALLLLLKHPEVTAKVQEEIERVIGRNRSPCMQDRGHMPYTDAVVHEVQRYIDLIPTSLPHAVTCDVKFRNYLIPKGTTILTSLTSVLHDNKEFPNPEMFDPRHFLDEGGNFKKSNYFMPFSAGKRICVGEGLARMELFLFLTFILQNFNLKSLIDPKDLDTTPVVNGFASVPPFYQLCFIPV
CYP2C9 inh – blocks human cytochrome P450 2C9 | P11712 | CYP2C9 Supersomes, luciferin-H conversion, luminescence | inhibition, % at 5 µM | 96,000 tested, 20% active | AID 777;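 active means blocking of liver enzyme CYP2C9 beyond about 50% at 5 µM, limit read from the data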
CYP2C9 act – increases human cytochrome P450 2C9 activity; recombinant CYP2C9, luciferin-H conversion, luminescence; hits give high values; factor 1 = untreated enzyme, 0 = blocked; activation factor at 5 µM; 96,000 tested, 1.4% active;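 active means activation factor of 2 or more for CYP2C9 at a 5 µM dose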
CYP2C19 inhib – inhibitors of human CYP2C19. P33261. CYP2C19 Supersomes, luciferin-H EGE luminescence, 30 min. inhibition, % at 5 µM. 96,000 tested, 21% active. AID 778;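 active means CYP2C19 inhibition above a set limit at 5 µM in the primary screen, cut at about 50% in these data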
Measles CPE – protection of cells from measles virus | Measles virus-infected cells, CPE protection, absorbance | protection (pct of control), % at 4 µM | 140,000 tested, 1.5% active | AID 841; in the data active means protection mostly above about 24%, no sharp cut-off; inactive means mostly below about 26%
Of the large screens only hits and unclear results are named; the others gave an inactive call. Sampled rows, rich in hits. Any-hit rate of the full collection: about 22%.

COc1ccc(CNC(=O)CCCNS(=O)(=O)c2cccc3nonc23)cc1	none
Cc1cccc(CSC2=NCCN2C(=O)c2ccc(Br)o2)c1	CYP2C19 inhib 73
CCCS(=O)(=O)n1nc(-c2ccccc2)cc1N	CYP2C9 inh 67, CYP2C19 inhib 93
COc1ccccc1Cn1c(=O)c2ccccc2n2c(Sc3ncnc4sccc34)nnc12	CYP2C9 inh 57, CYP2C19 inhib 61
COc1ccc(OCC(=O)Nc2sc3c(c2C(=O)NCC2CCCO2)CCC3)cc1 (stereo unspecified)	CYP2C9 inh 95, CYP2C19 inhib 70
Cc1cc(C(=O)N/N=C/c2cccn2C)no1	Measles CPE 43 (no result: CYP2C19 act, CYP2C9 inh, CYP2C9 act, CYP2C19 inhib)
O=S(=O)(c1ccccc1S(=O)(=O)N1CCCCC1)N1CCCCC1	none
O=C(CN1C(=O)COc2ccc(Cl)cc21)Nc1ccc2c(c1)OCCO2	none
CCC(=O)c1ccc(OCCSc2ncccn2)cc1	none
CCOC(=O)c1c(C)oc(NC(=O)COc2ccc(Cl)cc2C)c1C#N	CYP2C9 inh 56
COc1ccc(C(=O)N2CCCC2)cc1S(=O)(=O)N1CCC(C)CC1	none
Cc1c(C)n(C(=O)CN2CCC(C)CC2)c2ccccc12	CYP2C19 inhib 56.9
CC(=O)C1=C(O)C(=O)N(CCC(=O)O)C1c1cccc(F)c1 (stereo unspecified)	none
CC(C)CC(=O)NCCCN1CCN(CCCNC(=O)CC(C)C)CC1	none (no result: CYP2C19 act, CYP2C9 inh, CYP2C9 act, CYP2C19 inhib)
Cn1nc(-c2ccc(OCC(=O)NCC3CCCO3)cc2)c2ccccc2c1=O (stereo unspecified)	CYP2C9 inh 54
COc1cccc(NC(=O)COc2c(F)c(F)c(C(F)(F)F)c(F)c2F)c1	none (no result: CYP2C19 act, CYP2C9 inh, CYP2C9 act, CYP2C19 inhib)
COc1ccc(C2=CC(c3cc(OC)c(OC)c(OC)c3)NC(=S)N2)cc1 (stereo unspecified)	CYP2C9 inh 94.0, CYP2C19 inhib 73.8
O=C(NCCC(=O)N1CCN(c2ncccn2)CC1)c1ccccc1Cl	CYP2C9 inh 54
CCC(CC)C(=O)Nc1c2c(nn1-c1ccc(OC)cc1)CS(=O)(=O)C2	CYP2C9 inh 55
CCCCn1c(CCn2nc(C)c(Br)c2C)n[nH]c1=S	CYP2C19 inhib 89.9
CCOC(=O)c1sc2nc(SCC(=O)NCc3ccco3)n(Cc3ccccc3)c(=O)c2c1C	none (no result: CYP2C19 act, CYP2C9 inh, CYP2C9 act, CYP2C19 inhib)
Cc1noc2ncc(C(=O)c3cc(F)ccc3O)cc12	CYP2C9 inh 50, CYP2C19 inhib 96
Cc1occc1-c1nc(-c2ccncc2)no1	CYP2C9 inh 68, CYP2C19 inhib 98
c1ccc2c(c1)nc1n2CN(Cc2ccc3c(c2)OCO3)CN1	none
CC(C)NS(=O)(=O)c1ccc(OCC(=O)NCc2ccc3c(c2)OCO3)c(Cl)c1	CYP2C9 inh 94, CYP2C19 inhib 97
CCOC(=O)c1sc2cc([N+](=O)[O-])cc(SCC(=O)OC)c2c1N	CYP2C9 inh 87, CYP2C19 inhib 60
COC(=O)c1c(-c2ccc(Br)cc2)noc1N	CYP2C19 inhib 78
COc1ccc(-c2cc(C(=O)N/N=C/c3ccc(OC)c(COCC(F)(F)C(F)F)c3)c3ccccc3n2)c(OC)c1	CYP2C9 inh 88, CYP2C19 inhib 79
CCOC(=O)NC1(C(F)(F)F)NC(=O)N(C2CCCCC2)C1=O (stereo unspecified)	none
O=c1c2ccccc2c2ccccc2c(=O)n1Cc1cccnc1	none
CCCCSc1nnc(CCCCCNC(=O)OC(C)(C)C)o1	CYP2C9 inh 64, CYP2C19 inhib 64
Cc1c([N+](=O)[O-])c([N+](=O)[O-])nn1CC(=O)NCCc1ccccc1	none (no result: CYP2C19 act, CYP2C9 inh, CYP2C9 act, CYP2C19 inhib)
O=[N+]([O-])c1cccc(C2=NCCC(c3ccccc3)O2)c1 (stereo unspecified)	none (no result: CYP2C19 act, CYP2C9 inh, CYP2C9 act, CYP2C19 inhib)
CCOC(=O)c1cc(C)[nH]c(=S)c1C#N	none
Cc1ccc(S(=O)(=O)NCCNC(=O)N2CCOCC2)cc1	none
COc1ccc([N+](=O)[O-])cc1N1C(=O)c2cccc3cccc(c23)C1=O	none (no result: CYP2C19 act, CYP2C9 inh, CYP2C9 act, CYP2C19 inhib)
Cc1ccc(OC(=O)C2c3ccccc3Oc3ccccc32)cc1C	none (no result: CYP2C19 act, CYP2C9 inh, CYP2C9 act, CYP2C19 inhib)
O=C(Nc1ccccc1C(=O)Nc1ccc2c(c1)OCO2)c1ccco1	CYP2C9 inh 97, CYP2C19 inhib 51, Measles CPE 25
CCOC(=O)c1[nH]c(C)c(C(=O)Nc2cc(OC)ccc2OC)c1C	CYP2C9 act 2
COCCNS(=O)(=O)c1cc(-c2nn(C)c(=O)c3ccccc23)ccc1C	CYP2C9 inh 70, CYP2C19 inhib 57
Cc1ccc(C)c(C(=O)CC2(O)C(=O)Nc3ccccc32)c1 (stereo unspecified)	none
COc1cc(OC)cc(C(=O)NC(=S)Nc2cccnc2)c1	CYP2C9 inh 77.8, CYP2C19 inhib 76.2
COc1ccccc1/C=C/CN1CCN(c2ccccc2)CC1	CYP2C19 inhib 82
Cc1cc(Cl)c(OCCCNCc2ccccc2)c(Br)c1	CYP2C19 inhib 56.6
COc1ccc(Cl)cc1C(=O)Nc1nnn(C)n1	CYP2C9 act 2
Cc1ccc(NC2c3ncccc3C(=O)N2C2CCCCC2)cc1 (stereo unspecified)	none
Cc1cc(C(=O)CSc2nnc(-c3cccs3)n2Cc2ccccc2)c(C)n1C	none
CN1CCCCCC1=Nc1ccccc1C#N	none
N#Cc1ccccc1NC(=O)CSc1nccn1CCc1ccccc1	CYP2C19 inhib 59
CCc1ccccc1NC(=O)CCC(=O)OCC(=O)c1ccc(-c2ccccc2)cc1	none (no result: CYP2C19 act, CYP2C9 inh, CYP2C9 act, CYP2C19 inhib)
COc1ccc(S(=O)(=O)N2CCCC(C(=O)O)C2)cc1Cl (stereo unspecified)	none
CC(C)(C)c1ccc(C(=O)NCc2cccnc2)cc1	CYP2C9 inh 68.9, CYP2C19 inhib 58.8
Oc1[nH]c2ccccc2c1/C=N/c1nccs1	CYP2C19 inhib 53.4
CC(C)C(NC(=O)OCc1ccccc1)C(=O)NCc1ccc(C(=O)O)cc1 (stereo unspecified)	none (no result: CYP2C19 act, CYP2C9 inh, CYP2C9 act, CYP2C19 inhib)
Cc1cccc(Cc2c(C)nc3c(C(=O)N4CCN(Cc5ccc6c(c5)OCO6)CC4)cnn3c2C)c1	CYP2C9 inh 76, CYP2C19 inhib 93
O=C1c2[nH]nc(-c3ccccc3O)c2C(c2ccccc2F)N1Cc1ccco1 (stereo unspecified)	CYP2C9 inh 94.9, CYP2C19 inhib 85.1
O=S(=O)(c1ccc(S(=O)(=O)N(Cc2ccc(F)cc2)C2CCCC2)cc1)N1CCCC1	CYP2C9 inh 77, CYP2C19 inhib 68
COc1ccc2c(c1)O[C@@H](c1cccc(C(F)(F)F)c1)[C@H](OC(=O)NCCc1ccc(OC)c(OC)c1)C2=O	none (no result: CYP2C19 act, CYP2C9 inh, CYP2C9 act, CYP2C19 inhib)
CN(C)C(=O)CSc1nnc(CCNC(=O)OC(C)(C)C)o1	none
CC(=O)c1c(C)[nH]c(C(=O)N2c3ccccc3CC2C)c1C (stereo unspecified)	CYP2C9 inh 78, CYP2C19 inhib 77
O=c1c2c3c(sc2nc2n1CCCC2)CCCCC3	CYP2C9 inh 62
CCN(CC)S(=O)(=O)c1cc(OCC(N)=O)c(C)cc1Cl	none (no result: CYP2C19 act, CYP2C9 inh, CYP2C9 act, CYP2C19 inhib)
Cc1ccc2c(c1)c1c(n2CC(O)CN2C(=O)CNC2=O)C(=O)CCC1 (stereo unspecified)	none
O=C(CSc1nc2ccccc2o1)Nc1ccccc1	CYP2C19 inhib 63
COc1cccc(NC(=O)CSc2nc3c(c(=O)n2C)SC(C)C3)c1 (stereo unspecified)	CYP2C9 inh 75, CYP2C19 inhib 93
CC1=C(C(=O)OCc2ccc3c(c2)OCO3)C(c2ccccc2OCc2ccccc2)NC(=O)N1 (stereo unspecified)	CYP2C9 inh 99
Cc1ccc(C(=O)SC2=NCCS2)cc1	none (no result: CYP2C19 act, CYP2C9 inh, CYP2C9 act, CYP2C19 inhib)
O=C(Nc1nc(-c2ccc3c(c2)OCO3)cs1)C1COc2ccccc2O1 (stereo unspecified)	CYP2C9 inh 79.7

Screening results deposited in PubChem BioAssay by several laboratories.
